From PubChem BioAssay (NCATS)
Inconclusive results are not listed. Entries that show only a call come without a potency. Activity calls are given as the source filed them. Unless noted, the call rests on the fitted dose curve; in most records, active means well fitted curve in the direction sought with a large enough effect; inconclusive means small, poorly fitted or top-dose-only effect, or another doubt; inactive means no such curve, though single readings can be large; an effect the other way counts as inactive or inconclusive.

Columns and labels:
[1] = target: Cytochrome P450 1A2 (Homo sapiens) (UniProt P05177); assay: p450-cyp1a2 (AID 410; calls by dose curve; further: potency means the concentration at half of the fitted maximal effect)
Chain of Cytochrome P450 1A2 (Homo sapiens) (P05177 whole entry, looked up): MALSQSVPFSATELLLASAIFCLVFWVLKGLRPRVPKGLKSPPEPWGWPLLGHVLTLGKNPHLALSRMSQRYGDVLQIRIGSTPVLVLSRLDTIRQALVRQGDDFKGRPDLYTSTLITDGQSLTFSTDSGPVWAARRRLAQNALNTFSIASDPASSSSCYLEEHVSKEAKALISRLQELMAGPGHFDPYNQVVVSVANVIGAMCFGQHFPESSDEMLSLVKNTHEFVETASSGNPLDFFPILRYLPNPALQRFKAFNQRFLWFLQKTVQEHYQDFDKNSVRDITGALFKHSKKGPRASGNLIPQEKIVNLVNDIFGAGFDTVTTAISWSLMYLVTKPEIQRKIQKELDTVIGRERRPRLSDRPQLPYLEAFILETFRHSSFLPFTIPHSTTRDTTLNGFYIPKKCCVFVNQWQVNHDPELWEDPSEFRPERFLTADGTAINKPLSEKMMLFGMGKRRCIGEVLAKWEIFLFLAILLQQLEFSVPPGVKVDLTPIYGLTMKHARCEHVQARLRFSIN
How it was run: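 20nM CYP1A2 with 100uM Luciferin-ME (at Km) in 100mM KPO4; compound preincubated 10 min, NADPH regeneration added, 60 min at room temperature. Luciferin quantified by luminescence after detection reagent; normalized to 57 uM furafylline.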

[2] = target: Glucocorticoid receptor (Homo sapiens) (UniProt P04150); assay: GR-GFP Redistribution (AID 450;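 active means compounds whose dose series gives a full or clear partial fitted curve of increased nuclear translocation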; further: potency means the concentration at half of the fitted maximal effect); settings: U2OS GR-GFP nuclear translocation, laser cytometry, 2 h
Chain of Glucocorticoid receptor (Homo sapiens) (P04150 whole entry, looked up, the tested form may be a part): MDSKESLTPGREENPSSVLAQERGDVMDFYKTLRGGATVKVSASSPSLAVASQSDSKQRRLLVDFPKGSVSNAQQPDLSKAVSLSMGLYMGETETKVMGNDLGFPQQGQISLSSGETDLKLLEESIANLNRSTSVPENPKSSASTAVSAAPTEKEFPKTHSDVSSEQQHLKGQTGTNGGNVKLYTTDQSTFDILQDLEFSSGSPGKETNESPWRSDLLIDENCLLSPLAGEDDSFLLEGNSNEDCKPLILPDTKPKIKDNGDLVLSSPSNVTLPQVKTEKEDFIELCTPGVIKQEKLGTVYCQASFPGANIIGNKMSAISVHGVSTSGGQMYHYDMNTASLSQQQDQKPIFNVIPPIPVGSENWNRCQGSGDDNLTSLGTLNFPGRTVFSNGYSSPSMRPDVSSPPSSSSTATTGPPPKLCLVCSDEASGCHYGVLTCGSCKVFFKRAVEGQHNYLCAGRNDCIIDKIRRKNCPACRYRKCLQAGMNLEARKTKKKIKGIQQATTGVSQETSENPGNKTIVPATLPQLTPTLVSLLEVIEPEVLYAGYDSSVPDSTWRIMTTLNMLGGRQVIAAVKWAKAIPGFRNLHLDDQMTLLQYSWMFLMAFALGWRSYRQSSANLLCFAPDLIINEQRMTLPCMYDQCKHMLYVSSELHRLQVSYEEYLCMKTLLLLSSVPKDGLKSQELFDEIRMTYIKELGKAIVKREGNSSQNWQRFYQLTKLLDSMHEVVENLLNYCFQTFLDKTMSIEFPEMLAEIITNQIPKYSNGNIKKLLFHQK

[3] = target: Glucocorticoid receptor (Homo sapiens) (UniProt P04150); assay: GR-EFC Redistribution (AID 451; calls by dose curve; further: potency means the concentration at half of the fitted maximal effect); settings: CHO-K1 GR-EFC translocation, beta-gal luminescence, 2 h
How it was run: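 Translocation of GR-ED fusion to nuclear EA restores b-gal, read by luminescence after 1 h room-temperature detection. Engineered CHO-K1 biosensor cells, 1,000/well, exposed 2 h at 37 C to titrations up to 46 uM final.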

[4] = target: Mitogen-activated protein kinase 10 (Mus musculus) (UniProt Q61831); assay: JNK3 AlphaScreen Assay (AID 530; active means well fitted curve in either direction with a large enough effect, not every such curve was filed as active;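 further: kinase came from lysate of stimulated human HepG2 cells; signal reports phosphorylation of biotinylated GST-cJun 1-79 at Ser73 with 10 µM ATP; series mostly up to about 57 µM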)
How it was run: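 Compound titrations were preincubated 15 minutes at room temperature with substrate, antibody and pre-activated JNK3-containing HepG2 lysate. Reactions were started with 10 uM ATP and stopped with EDTA-containing bead buffer for AlphaScreen detection.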

[5] = target: 3',5'-cyclic-AMP phosphodiesterase 4B (Homo sapiens) (UniProt Q07343); assay: qHTS Assay for Inhibitors of PDE-IV (AID 607; active means well fitted activation curve with a large enough effect in the main read-out, with a control signal flat, not every such curve was filed as active)
Chain of 3',5'-cyclic-AMP phosphodiesterase 4B (Homo sapiens) (Q07343 whole entry, looked up): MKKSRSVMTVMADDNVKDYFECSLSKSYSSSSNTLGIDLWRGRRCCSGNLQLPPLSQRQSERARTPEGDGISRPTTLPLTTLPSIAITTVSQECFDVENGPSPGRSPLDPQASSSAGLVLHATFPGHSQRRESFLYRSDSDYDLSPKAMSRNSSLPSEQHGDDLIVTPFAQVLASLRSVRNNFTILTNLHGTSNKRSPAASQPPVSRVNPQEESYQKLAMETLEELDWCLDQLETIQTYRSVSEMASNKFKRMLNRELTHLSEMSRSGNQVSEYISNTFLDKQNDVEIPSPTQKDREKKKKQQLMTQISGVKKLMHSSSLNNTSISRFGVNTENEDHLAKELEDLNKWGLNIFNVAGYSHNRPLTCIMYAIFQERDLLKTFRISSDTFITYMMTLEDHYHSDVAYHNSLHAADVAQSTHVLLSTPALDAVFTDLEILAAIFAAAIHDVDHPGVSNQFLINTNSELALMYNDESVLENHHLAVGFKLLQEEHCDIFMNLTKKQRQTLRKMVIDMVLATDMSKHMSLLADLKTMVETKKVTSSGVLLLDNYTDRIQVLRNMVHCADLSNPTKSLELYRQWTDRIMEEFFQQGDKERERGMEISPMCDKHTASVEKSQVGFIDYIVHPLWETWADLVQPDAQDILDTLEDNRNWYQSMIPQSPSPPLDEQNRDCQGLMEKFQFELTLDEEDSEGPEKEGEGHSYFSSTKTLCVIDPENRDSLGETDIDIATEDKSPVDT
How it was run: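 HEK293 ACTOne cells with CNG channel (1000/well), endogenous PDE4; membrane potential dye, compounds up to 22.9 uM final. Fluorescence Ex 535/Em 590; RO 20-1724 (100 uM final) as reference.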

[6] = target: Cytochrome P450 2C9 (Homo sapiens) (UniProt P11712); assay: qHTS Assay for Inhibitors and Substrates of Cytochrome P450 2C9 (AID 883); further: potency means the concentration at half of the fitted maximal effect; nearly all actives have a fitted effect of over 60% in size
Chain of Cytochrome P450 2C9 (Homo sapiens) (P11712 whole entry, looked up): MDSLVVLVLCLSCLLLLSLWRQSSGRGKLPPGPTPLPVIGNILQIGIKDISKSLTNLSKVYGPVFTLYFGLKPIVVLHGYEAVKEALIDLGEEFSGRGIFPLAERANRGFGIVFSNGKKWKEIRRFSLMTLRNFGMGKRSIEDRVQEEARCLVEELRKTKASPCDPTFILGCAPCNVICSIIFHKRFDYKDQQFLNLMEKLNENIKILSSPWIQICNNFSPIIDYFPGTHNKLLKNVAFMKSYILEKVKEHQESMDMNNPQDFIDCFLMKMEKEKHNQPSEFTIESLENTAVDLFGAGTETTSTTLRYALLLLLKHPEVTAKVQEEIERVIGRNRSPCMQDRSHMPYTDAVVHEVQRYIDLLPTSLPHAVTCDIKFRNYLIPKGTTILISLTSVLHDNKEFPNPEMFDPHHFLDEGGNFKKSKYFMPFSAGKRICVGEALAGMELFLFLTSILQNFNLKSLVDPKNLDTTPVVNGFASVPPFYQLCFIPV
How it was run: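 Luminescent read-out of deoxyluciferin hydroxylation, normalized to 57uM sulphaphenazole (AC100). Reaction: 10nM enzyme, 100uM Luciferin-H (equal to KM), 25mM KPO4, 10 min compound preincubation, then 60 min with NADPH regeneration, both at 37C.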

[7] = target: Cytochrome P450 3A4 (Homo sapiens) (UniProt P08684); assay: qHTS Assay for Activators of Cytochrome P450 3A4 (AID 885); further: nearly all actives have a fitted effect of over 65% in size
Chain of Cytochrome P450 3A4 (Homo sapiens) (P08684 whole entry, looked up): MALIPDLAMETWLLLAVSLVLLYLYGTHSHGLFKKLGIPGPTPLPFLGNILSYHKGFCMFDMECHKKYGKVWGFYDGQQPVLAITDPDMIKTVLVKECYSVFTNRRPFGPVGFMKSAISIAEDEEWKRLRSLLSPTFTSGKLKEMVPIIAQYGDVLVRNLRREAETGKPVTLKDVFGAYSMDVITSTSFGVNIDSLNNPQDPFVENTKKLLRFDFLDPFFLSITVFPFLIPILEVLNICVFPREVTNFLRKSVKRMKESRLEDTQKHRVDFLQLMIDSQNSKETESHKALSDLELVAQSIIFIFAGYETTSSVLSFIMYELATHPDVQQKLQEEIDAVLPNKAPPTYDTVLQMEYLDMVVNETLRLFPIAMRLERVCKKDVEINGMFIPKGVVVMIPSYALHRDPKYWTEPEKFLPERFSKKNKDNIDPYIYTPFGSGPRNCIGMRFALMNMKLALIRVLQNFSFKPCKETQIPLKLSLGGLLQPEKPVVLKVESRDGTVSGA
How it was run: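 Human CYP3A4 (20 nM) with Luciferin-PPXE at 25 uM (its KM) in 200 mM KPO4; 10 min compound preincubation, then NADPH regeneration and 60 min reaction at RT. Luciferin read by luminescence; normalized to 57 uM ketoconazole full inhibition.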

[8] = target: Cytochrome P450 2C19 (Homo sapiens) (UniProt P33261); assay: qHTS Assay for Inhibitors and Substrates of Cytochrome P450 2C19 (AID 899); further: potency means the concentration at half of the fitted maximal effect; nearly all actives have a fitted effect of over 60% in size
How it was run: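 Luminescence readout of luciferin formed from 10uM Luciferin-H EGE (KM level) by 5 nM CYP2C19 in 50mM KPO4. 60 min NADPH-driven reaction at 37C after 10 min compound preincubation; data scaled to 57uM ketoconazole inhibition.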

[9] = target: DNA dC->dU-editing enzyme APOBEC-3G (Homo sapiens) (UniProt Q9HC16); assay: qHTS for inhibitors of Vif-A3G interactions: Validation (AID 588379)
Chain of DNA dC->dU-editing enzyme APOBEC-3G (Homo sapiens) (Q9HC16 whole entry, looked up): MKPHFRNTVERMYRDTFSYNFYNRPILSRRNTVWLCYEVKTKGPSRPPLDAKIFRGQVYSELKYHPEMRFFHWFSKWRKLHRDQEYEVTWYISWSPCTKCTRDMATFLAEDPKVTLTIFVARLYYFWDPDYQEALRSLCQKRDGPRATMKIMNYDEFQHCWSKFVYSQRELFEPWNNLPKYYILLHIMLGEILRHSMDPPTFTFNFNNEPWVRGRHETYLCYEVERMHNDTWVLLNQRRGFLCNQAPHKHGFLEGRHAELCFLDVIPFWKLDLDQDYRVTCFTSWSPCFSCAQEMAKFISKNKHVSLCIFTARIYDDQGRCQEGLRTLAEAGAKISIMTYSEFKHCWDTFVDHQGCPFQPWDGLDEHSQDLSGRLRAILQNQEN
How it was run: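 HeLa cells stably expressing Vif and A3G-eYFP, 700 cells/well, incubated overnight at 37 deg C, then exposed to compound overnight at 37 deg C. Inhibition of Vif-mediated degradation read as increased yellow fluorescence (Ex 488/Em 500-530) by laser-scanning cytometry.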

[10] = P-glycoprotein substrates identified in KB-8-5-11 adenocarcinoma cell line, qHTS therapeutic library screen (AID 1346987); further: nearly all actives have a fitted effect of over 65% in size; further: potency means the concentration at half of the fitted maximal effect
How it was run: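 KB-8-5-11, a colchicine-selected P-gp-overexpressing KB-3-1 subline, was grown without colchicine for the assay. Cells were seeded at 500 cells/well, dosed in concentration-response and incubated 72 h at 37 degree C, 5% CO2. Viability was read by CellTiter-Glo luminescence.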

[11] = system: Zika virus NS2B-NS3 protease; assay: Primary screen GU AMC qHTS for Zika virus inhibitors (AID 1347154); further: nearly all actives have a fitted effect of over 70% in size
How it was run: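 Fluorogenic AMC-substrate cleavage by noncovalent NS2B-NS3 protease complex (25 nM, pH 8.0 Tris buffer with Tween 20) followed for 15 minutes at room temperature (~20% conversion). Percent inhibition from ex340/em450 signal change, fitted by 4-parameter Hill equation.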

[12] = Primary qHTS for small molecule stabilizers of the endoplasmic reticulum resident proteome: Secreted ER Calcium Modulated Protein (SERCaMP) assay (AID 1508630)
How it was run: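 GLuc-SERCaMP-expressing SH-SY5Y cells, pretreated 16 h with compound, are challenged with thapsigargin to empty ER calcium stores; after 4 h, coelenterazine is added directly to the medium and luminescence is imaged.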

[13] = Primary qHTS for inhibitors of nuclear receptor binding SET domain protein 2 (NSD2) in an isogenic RCH-ACV NSD2 p.E1099K mutant (9B) (AID 1645876); further: nearly all actives have a fitted effect of over 70% in size; further: potency means the concentration at half of the fitted maximal effect
[14] = Primary qHTS for inhibitors of nuclear receptor binding SET domain protein 2 (NSD2) in an RCH-ACV wild type WT cells (2C) (AID 1645877); further: nearly all actives have a fitted effect of over 70% in size
[15] = target: Glutathione peroxidase 1 (Homo sapiens) (UniProt P07203); assay: Primary qHTS Assay for Inhibitors of Recombinant Selenoprotein Glutathione Peroxidase 1 (GPX1) (AID 1845191); further: nearly all actives have a fitted effect of over 65% in size
Chain of Glutathione peroxidase 1 (Homo sapiens) (P07203 whole entry, looked up): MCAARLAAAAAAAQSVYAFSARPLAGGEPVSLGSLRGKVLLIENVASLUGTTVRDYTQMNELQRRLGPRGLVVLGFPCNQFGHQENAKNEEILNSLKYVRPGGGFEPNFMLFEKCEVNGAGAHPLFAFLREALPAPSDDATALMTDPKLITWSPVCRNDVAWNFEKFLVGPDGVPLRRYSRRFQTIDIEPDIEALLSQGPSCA
How it was run: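 10 nM GPX1 + cpd, 30 min RT; start w/ 1 mM GSH, 0.5 mM cumene hydroperoxide, 0.5 mM NADPH, 100 nM GR, 0.01% BSA; buffer 50 mM Tris-HCl pH 7.5, 2 mM EDTA, 150 mM NaCl; Fl 340/450, 0 & 15 min.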

[16] = qHTS to identify inhibitors of the type 1 interferon - major histocompatibility complex class I in skeletal muscle: primary screen against the NCATS Mechanism Interrogation Plate v5.0 (MIPE) Libary (AID 1347411); further: nearly all actives have a fitted effect of over 65% in size
How it was run: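 Immortalized human myoblasts (C25cl48) with HiBit knocked into endogenous HLA-B*08:01 were stimulated with 4 ng/ml IFN-beta and given compounds in 11-point 1:3 titration from 46 uM. After 24 h at 37 C, lytic HiBiT luminescence was read.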

[17] = target: Phospholipid hydroperoxide glutathione peroxidase GPX4 (Homo sapiens) (UniProt P36969); assay: Primary qHTS Assay for Inhibitors of Recombinant Selenoprotein Glutathione Peroxidase 4 (GPX4) (AID 1845192); settings: outcome: dose series up to 50 µM unless noted
Chain of Phospholipid hydroperoxide glutathione peroxidase GPX4 (Homo sapiens) (P36969 whole entry, looked up): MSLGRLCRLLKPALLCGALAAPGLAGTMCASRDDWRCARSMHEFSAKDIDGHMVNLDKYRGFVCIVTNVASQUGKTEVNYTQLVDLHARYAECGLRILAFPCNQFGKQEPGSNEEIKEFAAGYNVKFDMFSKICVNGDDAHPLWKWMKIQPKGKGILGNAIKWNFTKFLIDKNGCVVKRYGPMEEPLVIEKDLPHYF
How it was run: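 NADPH consumption, followed by fluorescence at 340/450 nm between 0 and 15 min, reports GPX4 activity via coupled glutathione reductase (100 nM). Enzyme 200 nM was pre-exposed to compound 30 min; 0.5 mM cumene hydroperoxide and 1 mM GSH served as substrates.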

[18] = qHTS drug screen for cell cycle checkpoint inhibitors in PARPi-resistant BRCA-mutant ovarian cancer cell lines. (AID 1963452; calls by dose curve); settings: PEO1/OlaR viability, CellTiter-Glo luminescence, 96 h, stronger effect = lower value
How it was run: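 PEO1, PEO4 and PEO1/OlaR ovarian cancer cells, 600 per well, exposed 96 h at 37C to a dilution series. Viability read by CellTiter-Glo luminescence, normalized to DMSO and empty wells; activity summarized as Z-AUC.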

[19] = qHTS for Inhibitors of Ubiquitin-specific Protease USP2a Using CHOP2 as the Reporter: K633 Counterscreen (AID 652168); further: series mostly up to about 57 µM
How it was run: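 Cell-free interference counterscreen without USP2a: compounds pinned into enzyme-free buffer (20 mM Tris pH 8, 2 mM beta-mercaptoethanol, 0.05% Chaps), then DiUb K48-4IQF substrate added (100 nM stock); fluorescence read kinetically, Ex 525/Em 598.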

[20] = qHTS for Inhibitors of Ubiquitin-specific Protease USP2a Using CHOP2 as the Reporter: Cytotox Assay (AID 652170); further: series mostly up to about 46 µM; nearly all actives have a fitted effect of over 70% in size
How it was run: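 HCT116 human colon cancer cells, 600 per well in DMEM with 10% FBS, exposed to compounds for 72 hr at 37 deg C. ATP measured by CellTiter-Glo luminescence, normalized to DMSO cells and no-cell background.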

[21] = target: Ubiquitin carboxyl-terminal hydrolase 2 (Homo sapiens) (UniProt O75604); assay: qHTS for Inhibitors of Ubiquitin-specific Protease USP2a Using CHOP2 as the Reporter: K484 Substrate (AID 652173); settings: USP2 cleavage of DiUb K48 IQF substrate, fluorescence
Chain of Ubiquitin carboxyl-terminal hydrolase 2 (Homo sapiens) (O75604 whole entry, looked up): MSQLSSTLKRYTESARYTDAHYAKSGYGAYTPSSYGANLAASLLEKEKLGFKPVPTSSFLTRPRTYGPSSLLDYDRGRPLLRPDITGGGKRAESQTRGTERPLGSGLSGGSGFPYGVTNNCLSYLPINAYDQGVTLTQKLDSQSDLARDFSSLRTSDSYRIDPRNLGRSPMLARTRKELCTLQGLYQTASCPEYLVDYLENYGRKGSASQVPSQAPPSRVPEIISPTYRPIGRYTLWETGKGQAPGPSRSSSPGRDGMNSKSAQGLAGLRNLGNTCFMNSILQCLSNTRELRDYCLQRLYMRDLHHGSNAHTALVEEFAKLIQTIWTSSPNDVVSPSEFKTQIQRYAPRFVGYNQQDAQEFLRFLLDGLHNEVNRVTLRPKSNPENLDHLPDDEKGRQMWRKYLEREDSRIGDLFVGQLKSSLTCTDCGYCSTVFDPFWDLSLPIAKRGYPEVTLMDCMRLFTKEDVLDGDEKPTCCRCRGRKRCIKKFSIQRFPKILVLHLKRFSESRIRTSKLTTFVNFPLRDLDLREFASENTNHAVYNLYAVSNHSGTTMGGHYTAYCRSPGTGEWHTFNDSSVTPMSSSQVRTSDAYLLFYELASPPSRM
How it was run: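 USP2 (dispensed at 5 nM) was pinned with compounds, then DiUb K48 internally quenched fluorescent substrate (dispensed at 100 nM) was added. The buffer was 20 mM Tris pH 8, 2 mM beta-mercaptoethanol and 0.05% CHAPS. Cleavage was read kinetically as rising fluorescence, Ex 525/Em 598.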

[22] = target: Calcium and integrin-binding protein 1 (Homo sapiens) (UniProt Q99828); assay: Primary qHTS for Identification of Calcium Integrin Binding Protein 1 (CIB1) Competitor (AID 1508620);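 further: GST tagged CIB1 binding a fluorescein labelled alphaIIb integrin peptide tracer; top concentration of the series differs between compounds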
Chain of Calcium and integrin-binding protein 1 (Homo sapiens) (Q99828 whole entry, looked up): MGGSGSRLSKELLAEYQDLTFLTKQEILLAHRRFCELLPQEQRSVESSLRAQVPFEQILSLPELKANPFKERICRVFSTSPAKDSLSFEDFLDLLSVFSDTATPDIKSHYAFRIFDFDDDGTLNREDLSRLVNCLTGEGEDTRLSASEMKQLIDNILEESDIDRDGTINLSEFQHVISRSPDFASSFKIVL
How it was run: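 CIB1-GST (1 uM final) and compound incubated 15 min at room temperature before adding FITC-alphaIIb peptide tracer (100 nM final). Competition for binding read by fluorescence polarization (ex 480, em 540) after another 15 min at room temperature.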

SMILES: Nc1[nH]nc2nc3ccccc3nc12
- Potency [1]: 316 nM (active)
- Potency [2]: > 46 µM (inactive)
- Potency [3]: > 46 µM (inactive)
- Potency [4]: inactive
- Potency [5]: inactive
- Potency [6]: 2 µM (active)
- Potency [7]: inactive
- Potency [8]: 631 nM (active)
- Potency [9]: inactive
- Potency [10]: inactive
- Potency [11]: inactive
- Potency [12]: inactive
- Potency [13]: inactive
- Potency [14]: inactive
- Potency [15]: inactive

SMILES: NC(=O)c1ncn(C2O[C@H](CO)[C@@H](O)[C@H]2O)c1N (stereo partly specified)
- Potency [10]: inactive
- Potency [13]: inactive

SMILES: CNc1ncc2cc(-c3cc(NC(=O)NCCC(C)(C)C)c(F)cc3C)c(C)nc2n1
- Potency [10]: 4.61 µM (active)
- Potency [16]: inactive
- Potency [13]: 417 nM (active)
- Potency [15]: inactive
- Potency [17]: inactive
- Z-AUC [18]: -1.04 (inactive)
- Z-AUC ([18]; measured here: PEO1 parental Z-AUC): -0.267
- Z-AUC ([18]; measured here: PEO4 Z-AUC): -0.215

SMILES: O=C(Nc1ccc(S(=O)(=O)Nc2nccs2)cc1)c1cc(-c2ccccc2)nc2ccccc12
- outcome [19]: inactive
- outcome [20]: inactive
- Potency [21]: 1.37 µM (active)
- Potency [10]: inactive
- outcome [22]: inactive
- Potency [15]: inactive
